Sampled rows, rich in hits. Any-hit rate of the full collection: about 20%.
Shiga inhibitor: blocks Shiga toxin action in Vero cells; inhibition, % at 38.7 µM; 290,000 compounds, 9.2% hits; Vero cells, Shiga toxin protein synthesis inhibition reporter; in the data active = inhibition mostly above about 28%, no sharp cut-off; inactive = mostly below about 43%
HCMV antiviral: blocks human cytomegalovirus replication. HFF cells, HCMV-luciferase reporter, 72 h; stronger effect = lower value. activity change, negative = inhibition, % at 57.5 µM. 410,000 compounds, 4.5% hits. AID 1259415; in the data active = activity change below about -60%; inconclusive = no clear call, values can overlap the other calls; inactive = above about -39%
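Cell-based, HFFs, 1000 cells/well, 16 h 37C; cpds in DMSO + HCMV-luc, MOI 1 PFU/cell; 72 h 37C; OneGlo luminescence after 5 min RT; norm. to buffer vs Salinomycin 10uM.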
CHX counter: counter-screen hit for Shiga toxin inhibitors, cycloheximide. cell reporter, cycloheximide protein synthesis inhibition counterscreen. max response, %. 300,000 compounds, 12% hits. AID 2314; in the data active = max response mostly above about 13%, no sharp cut-off; inactive = mostly below about 14%; note: read at 38.3 µM for the half of the compounds with a filed dose
Pf growth 48h: inhibits P. falciparum growth in the first generation, 48 h. P. falciparum luciferase growth in erythrocytes, 48 h. Potency, µM (titrated, usually from 28.7 µM), actives largely listed as inhibitors. 310,000 compounds, 5.9% hits. AID 504832
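Luminescence readout; reporter = integrated firefly luciferase in P. falciparum. RBC culture at 2% hematocrit, 0.1% parasitemia final, 37 C/5% CO2; decreased signal taken as growth inhibition.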
Pf growth 96h: P. falciparum growth inhibition at 96 hours | P. falciparum luciferase reporter growth, 96 h | Potency, µM (highest dose often 28.7 µM), most hits filed as inhibitors | 320,000 compounds, 6.9% hits | AID 504834
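P. falciparum expressing integrated firefly luciferase, in erythrocytes at 2% hematocrit, 0.05% parasitemia, incubated with compounds 96 h at 37 C, 5% CO2. Growth inhibition read as loss of luminescence; two-generation exposure targets delayed-death apicoplast inhibitors.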
Hits are given with their value; . = inactive; ? = inconclusive; / = no result given; [ ] = another dose, or the depositor's remark. Unless noted, calls come from the whole dose curve; as a rule, active = well fitted inhibition curve with a large enough effect; inconclusive = small, poorly fitted or top-dose-only effect, or another doubt; inactive = no such curve, though single readings can be large or run the other way.

SMILES	Shiga inhibitor	HCMV antiviral	CHX counter	Pf growth 48h	Pf growth 96h
C=CCN1C(=O)c2ccccc2NC1c1ccc(Br)s1 (stereo not given)	.	?	.	13µM	10µM
O=C(CSc1nnc(NC(=O)c2ccccc2[N+](=O)[O-])s1)NCC1CCCO1 (stereo not given)	.	.	.	.	13µM
CCc1c(C)nc2ncnn2c1N1CCC(C(=O)N2CCN(c3ccccc3)CC2)CC1	.	/	.	.	?
CN1CCN(c2ccc([N+](=O)[O-])cc2/C=N/NC(=O)c2cccc([N+](=O)[O-])c2)CC1	.	.	.	?	.
Cc1cc(C(=O)Nc2c(C)nn(Cc3c(Cl)cccc3Cl)c2C)no1	.	-62	.	.	.
CC(=O)Nc1ccc2nc(-c3ccncc3)[nH]c2c1	.	.	.	/	.
N/C(=N\OC(=O)COc1ccc2ccccc2c1)c1ccncc1	34.4	/	30.5	.	.
C[C@H](CO)N1C[C@H](C)[C@@H](CN(C)C(=O)Nc2ccc(C(F)(F)F)cc2)Oc2ccc(NC(=O)C3CCCCC3)cc2C1=O	/	.	/	/	/
Cc1cccc(NC(=O)C2CCN(S(=O)(=O)c3ccc4c(c3)CCCC(=O)N4)CC2)c1	/	.	/	/	/
COc1ccccc1CNC(=O)c1ccccc1N(C)S(C)(=O)=O	.	.	.	.	/
CCC(C)c1ccc(OCc2ccc(C(=O)OC)o2)cc1 (stereo not given)	149	.	101	.	.
Cc1cccc(-n2ncc3c2CCCC3NC(=O)c2cccs2)c1C (stereo not given)	/	-75	/	/	/
O=C(Nc1ccc(Br)cc1)c1cccc2c1C(=O)N(C1CCCCC1)C2	.	.	.	?	.
CC(=O)c1ccccc1-c1csc2ncnc(Sc3nnnn3C)c12	/	?	/	12µM	4.1µM
Cc1nnc(Cl)c2nn(-c3ccccc3)c(C)c12	.	.	.	0.329µM	0.586µM
CCOc1ccc(C(=O)C(C)OC(=O)c2cnc(C)cn2)cc1 (stereo not given)	/	.	/	.	.
O=c1[nH]nc(Sc2ncnc3sccc23)n1CCc1ccccc1	.	-95	.	10µM	9.3µM
O=C(NCCc1ccccc1)c1ccc(Cn2c(SCc3cccc(F)c3)nc3cccnc32)cc1	/	.	/	9.3µM	3.3µM
O=C(NCc1cc(Cl)cc(Cl)c1)c1ccc2sc([C@@H]3O[C@H](CO)[C@H](O)[C@H](O)[C@H]3O)nc2c1	/	.	/	/	/
CCn1cnc2cc(NCc3cccc(OC)c3O)ccc21	112	.	44	.	.
Cn1c(N)c(C(=O)COC(=O)c2cc(-c3ccco3)nc3ccccc23)c(=O)n(C)c1=O	.	.	20.6	?	?
CC(C)=CC(=O)Nc1nnc(-c2ccccc2)s1	13.7	.	45.6	.	.
NCCCn1c(C(=O)c2cc(Cl)c(N)c(Cl)c2)c2ccc([N+](=O)[O-])cc2[n+]1[O-]	/	-67	/	12µM	?
O=C(Nc1nc2ccc([N+](=O)[O-])cc2s1)C1CCCO1 (stereo not given)	112	.	37	.	.
CC1=NN(C(=O)COc2ccccc2)C(O)(c2ccccc2)C1 (stereo not given)	.	.	.	.	.
SMILES	Shiga inhibitor	HCMV antiviral	CHX counter	Pf growth 48h	Pf growth 96h
COC(=O)[C@@H]1CCCN1C(=O)CCc1nnc(CCC2CCCCC2)o1	74	.	34	.	.
C[C@H](CO)N1C[C@H](C)[C@@H](CN(C)C(=O)Nc2ccccc2F)OCc2cnnn2CCCC1=O	/	.	/	/	/
CCc1cccc(NC(=O)CCc2nc3cccnc3n2Cc2ccc(OC)cc2)c1	/	.	/	/	/
O=C(Nc1cccc2ncccc12)c1cccc(F)c1	.	.	.	.	.
O=C(O)c1ccc(NC(=O)c2cn(-c3ccccc3)nc2-c2cccc(Cl)c2)cc1	.	.	.	.	11.7µM
O=C1NC2(CCCCCC2)C(=O)N1Cc1cccc(Cl)c1	.	.	.	.	.
O=C(NCCCNC(=O)c1ccccn1)c1ccc(Br)cc1	.	.	.	.	.
Cc1ccc(-n2c(SCn3nnc4ccccc4c3=O)nnc2-c2cccnc2)c(C)c1	.	.	.	10µM	?
CCNC(=S)N/N=C/c1cn(Cc2ccccc2F)c2ccccc12	.	.	17	?	?
O=C(Nc1ccc(-c2nc3ncccc3o2)cc1)c1ccc(Br)o1	.	.	.	?	/
Cc1cc(C(=O)NC2CCCc3c2cnn3-c2cccc(C)c2C)no1 (stereo not given)	46	-97	27	.	?
CCc1ccc(CNC(=O)CN2CCSc3ccccc32)cc1	/	.	/	/	/
Clc1cnc(N/N=C/c2ccncc2)c(Cl)c1	49	.	16	.	.
COc1cc(C(=O)NC(=S)N(CCc2ccccc2)CCc2ccccc2)cc(OC)c1OC	.	.	.	10µM	12µM
CCOC(=O)/C=C(C)\C=C\c1c[nH]c2ccccc12	56	.	30	13µM	.
CC(NC(=O)c1cc(Br)ccc1Br)c1ccccc1 (stereo not given)	.	.	.	.	.
O=C(Cn1ncc2c3ccccc3n(Cc3ccccc3F)c2c1=O)NCCCc1ccccc1	/	.	/	/	/
Cc1ccc(Nc2ncnc3c2nc2n3CCCC2)c(Br)c1	/	.	/	/	/
O=C(O)CCc1nn2c3ccccc3n(Cc3ccccc3)c2nc1=O	.	.	.	.	.
CC(C)ON(CC(=O)NO)S(=O)(=O)c1ccc(-c2ccccc2)cc1	.	/	.	/	/
Cc1ccc(C2=NN(C(=O)c3ccco3)C(O)(C(F)(F)F)C2)cc1 (stereo not given)	37.1	.	13.7	.	.
Cc1nn(C)c(Nc2ccc(Br)cc2)c1Br	.	-83.2	.	?	.
COc1ccccc1CNC(=O)c1ccc(Cl)c(NC2=NC3CS(=O)(=O)CC3S2)c1 (stereo not given)	.	.	.	.	.
Cc1csc(=Nc2ccccc2)n1CCCN1CCCC1=O	.	.	.	?	?
COc1ccc(CCNC(=O)C2CCN(S(=O)(=O)c3ccc4nc5c(c(C(=O)O)c4c3)CCCC5)CC2)cc1OC	.	.	.	.	9.3µM
SMILES	Shiga inhibitor	HCMV antiviral	CHX counter	Pf growth 48h	Pf growth 96h
Cc1cc(SCc2ccc(Cl)cc2)nc(=O)[nH]1	.	.	15.8	.	?
O=C(N1CCOCC1)N1CCN(S(=O)(=O)c2cccc([N+](=O)[O-])c2)CC1	.	.	.	.	.
O=C(Nc1nc(-c2nc3ccccc3s2)cs1)C1COc2ccccc2O1 (stereo not given)	68	.	23	.	.
O=C(c1ccco1)N1CCN(Cc2nc(-c3cccs3)no2)CC1	35	.	11	.	.
CN(C)[C@H]1CCN([C@@H]2CS(=O)(=O)N[C@H]2COCc2ccccc2)C1	/	.	/	/	/
O=C(Oc1ccc2ccc(O)cc2c1)C1CCCCC1	.	.	.	.	.
Cc1cccc(NS(=O)(=O)c2cccc(C(=O)N3CCC3)c2)c1	/	.	/	.	.
O=C(c1ccccc1)N1CCN(Cc2ccccc2)CC1	.	.	.	.	7.4µM
COc1ccc(CN2C(=O)Cc3c2nc(N)c2c(N)nc(N4CCCCC4)c(C#N)c32)cc1	.	/	.	?	?
O=C1NC(=O)/C(=C\c2ccc(N3CCOCC3)o2)N1	.	.	.	7.4µM	?

Compound activity (PubChem BioAssay)
